# Results published in PubChem BioAssay AID493131 (Broad Institute, 2011).
# Screen size: about 340,000 compounds; about 3,300 (0.97%) were called active. The sample holds actives, similar compounds and a random draw of the others, so the mix is not that of the screen. Unmarked numbers belong to inactive results.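 The calls were made as follows: active = mean activation above about 17%, with every replicate also reaching it (limit read from the data, passing the limit was not always enough); inconclusive = only one of the two conditions met; inactive = the rest.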
# Molecular target: Protein FosB (Mus musculus) (UniProt P13346)
# Sequence (P13346 whole entry, looked up): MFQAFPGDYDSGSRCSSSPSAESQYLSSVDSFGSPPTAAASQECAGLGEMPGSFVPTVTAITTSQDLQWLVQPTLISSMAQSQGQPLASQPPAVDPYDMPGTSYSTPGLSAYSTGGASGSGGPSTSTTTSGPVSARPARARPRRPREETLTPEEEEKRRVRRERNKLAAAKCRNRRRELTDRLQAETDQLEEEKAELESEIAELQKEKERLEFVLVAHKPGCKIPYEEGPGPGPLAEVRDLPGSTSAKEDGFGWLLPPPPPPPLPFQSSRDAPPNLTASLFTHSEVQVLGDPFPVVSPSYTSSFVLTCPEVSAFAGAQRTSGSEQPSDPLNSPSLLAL
# Assay: activators of delta FosB homodimer, primary screen, biochemical, fluorescence polarization, TAMRA-CDK5 oligo, single point (AID 493131);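 also: fluorescence polarization rise as delta FosB binds a TAMRA Cdk5 AP-1 oligo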
# Conditions: purified delta FosB, at 25 µM, stronger effect = higher value, percent of positive-control signal above neutral wells
row,Structure (SMILES),activation
1,CCCCOc1ccc(CON(C(C)=O)C(C)=O)cc1Cl,-3.14%
2,C=CCNC(=O)/C=C/c1ccc(C(C)C)cc1,-5.28%
3,CCCOc1ccc(Cn2c(O)cc(=O)[nH]c2=O)cc1,3.75%
4,Cc1nn(CC(=O)Nc2ccc(F)cc2)c(=O)c2ccccc12,0.886%
5,CC(C)C(OC(=O)c1cccs1)C(=O)NC1CCCCC1 (centres undefined),0.731%
6,CC(C)c1cc(C(=O)N/N=C/C(Br)=C/c2ccccc2)n[nH]1,-3.49%
7,O=C(Nc1cc(-c2nc3ncccc3o2)ccc1Cl)c1ccco1,-46.8%
8,COc1cc(C(=O)NC2CCN(Cc3ccccc3)CC2)cc(Cl)c1OC(C)C,-2.75%
9,O=C(COc1coc(CN2CCN(c3ccccc3F)CC2)cc1=O)N1CCc2ccccc21,21.9% (active)
10,CCOC(=O)C1=C(O)/C(=C/c2ccc(OCC(=O)Nc3ccc(C)cc3)cc2)N=C1C,30.5% (active)
11,C/C(=C\C(=O)c1cccnc1)Nc1ccc(C)c(C)c1,-1.12%
12,Cc1sc2nc(CSCC(=O)NC3CCCCC3)[nH]c(=O)c2c1C,-10.1%
13,COc1ccc(CNC(=O)c2nnn(CC(=O)Nc3cc(C)cc(C)c3)c2N)cc1,48.3% (active)
14,CN(C)CCCN(C(=O)c1ccc(S(=O)(=O)N2CCCCCC2)cc1)c1nc2ccc(Br)cc2s1,41% (active)
15,COc1ccccc1CNC(=O)COC(=O)CNS(=O)(=O)c1ccc(NC(C)=O)cc1,0.477%
16,Cc1ccc(S(=O)(=O)N2CCN(C(=O)COC(=O)/C=C/c3cccc(Cl)c3)CC2)c(C)c1,-10.6%
17,CCn1c(/C=C/Nc2ccccc2)[n+](CC)c2ccc(C(=O)OCC(F)(F)F)cc21,-11.5%
18,O=C(COc1ccccc1)Nc1ccc(F)cc1,-2.09%
19,O=C1c2ccncc2C(=O)N1C1CCCCC1,-3.57%
20,COc1ccc2c(c1)c(C(=O)N/N=C/c1cccs1)c(C)n2C,-3.67%

row,Structure (SMILES),activation
1,CS(=O)(=O)N(CC(=O)NCc1ccco1)c1ccc2c(c1)OCO2,2.32%
2,COc1ccc(C(=O)Nc2ccccc2C(=O)N/N=C/c2ccccc2OC)cc1,38% (active)
3,CC(=O)c1ccc(S(=O)(=O)N2CCC(Oc3ccc(-n4cnnn4)cc3)CC2)cc1,12.7%
4,COc1ccc2c(c1)c1nc3n(c(=O)c1n2CC(=O)Nc1ccccc1)CCS3,2.33%
5,CCN(CC(=O)Nc1c(F)cccc1F)C(=O)Cc1cccs1,3.46%
6,CN(C)CC(O)COc1ccc(C(C)(C)c2ccc(OCC(O)CN(C)C)cc2)cc1 (centres undefined),20% (active)
7,Cc1ccc2nc(-c3ccccn3)cc(C(=O)Nc3ccc4c(c3)OCO4)c2c1,36.9% (active)
8,COc1ccc(NC(=O)c2ccc(C#CC(C)(C)O)cc2)cc1,-5.48%
9,Clc1ccc(-n2nnnc2-c2cnc(-c3ccccn3)nc2-c2cccs2)cc1,-8.45%
10,O=C(Cc1nc2ccccc2[nH]c1=O)c1ccc(Cl)cc1,25% (active)
11,CCOC(=O)N1CCN(S(=O)(=O)c2ccc(-n3cnnn3)cc2)CC1,-6.35%
12,Cn1cccc1/C=C1\SC(=O)N(CC(=O)Nc2ccc(F)cc2)C1=O,30.6% (active)
13,CCOC(=O)N1CCC(NC(=O)C(C)n2c3ccccc3c3cnn(C)c(=O)c32)CC1 (centres undefined),-6.6%
14,CCCCC(NS(=O)(=O)c1ccc(C)cc1)C(=O)Oc1ccc2c3c(c(=O)oc2c1)CCC3 (centres undefined),-11.5%
15,O=C1CCNCCN1[C@H](CO)Cc1ccccc1,-2.28%
16,O=[N+]([O-])c1cc2ccccc2nc1-c1ccccc1,-4.74%
17,COc1ccc(C)cc1NC(=O)C(OC(=O)c1cccc(S(=O)(=O)N(C)c2ccccc2)c1)c1ccccc1 (centres undefined),-8.39%
18,CC(=O)Nc1ccc(S(=O)(=O)NCC(=O)OCc2cc(=O)oc3ccc4ccccc4c23)cc1,38.6% (active)
19,CC(Oc1cccc(NC(=O)c2cccs2)c1)C(=O)c1ccccc1 (centres undefined),-3.07%
20,CC(=O)Nc1ccc(S(=O)(=O)N(C)c2nc3ccccc3nc2Cl)cc1,-7.23%

row,Structure (SMILES),activation
1,O=C(COc1ccccc1Cl)Nc1ccccc1C(=O)NC1CC1,-11.8%
2,O=C(CN1C(=O)S/C(=C\c2ccccc2F)C1=O)NCCCn1ccnc1,-4.31%
3,CCOC(=O)COn1c(=O)c(-c2ccc(OCC)cc2)[n+]([O-])c2ccccc21,-3.65%
4,Cc1c[n+]([O-])ccc1[N+](=O)[O-],1.75%
5,COc1ccc(/C=C/C(=O)Nc2c(C)nn(C)c2C)cc1COc1ccc(Br)cc1,21.7% (active)
6,CC(C)n1cnc2c(NCc3ccccc3)cc(OCC3CCN(C)CC3)cc21,91.8% (active)
7,CCC1=C(OC(=O)N(CC)CC)N2C(=O)OC(=NCCc3c[nH]c4ccccc34)[C@]2(C)[C@H]2C1=CC[C@H]1C(=O)N(CC)C(=O)[C@H]12,-18.3%
8,CCC(CO)Oc1cc(NC(=O)c2cccc3ccccc23)c2ncn(C(C)C)c2c1 (centres undefined),-12.6%
9,COc1ccc(-c2cc(C(=O)n3cnc4ccccc43)c3ccccc3n2)cc1,-10%
10,O=S(=O)(NCC1CN(S(=O)(=O)c2ccc3c(c2)OCCO3)C1)c1c(F)cccc1F,2.95%
11,O=C(CN1CCN(c2ccc(Cl)cc2)CC1)c1ccccc1,1.64%
12,CCOC(=O)C1=C(O)/C(=C/c2cc(C)n(-c3ccccc3)c2C)N=C1C,-14.4%
13,COc1c(O)cc2oc(-c3ccc(O)c(O)c3)cc(=O)c2c1O,-4.25%
14,COc1ccc(C(=O)C2CCCN(S(=O)(=O)c3cccc(C)c3)C2)c(C)c1 (centres undefined),-8.61%
15,COc1ccc(S(=O)(=O)NCCOc2ccccc2)cc1F,7.41%
16,COc1ccc([N+](=O)[O-])cc1N(CC(O)Cn1nnc2ccccc21)S(=O)(=O)c1ccc(C)cc1 (centres undefined),-8.08%
17,O=c1c(/C=N/O)coc2ccc(Cl)cc12,-6.61%
18,Cc1nc(-c2ccc(Cl)cc2)sc1C1(C)CC(c2ccc(Br)cc2)=NO1 (centres undefined),-6.82%
19,Cc1ccc(S(=O)(=O)NCC(=O)Nc2ccc3c(c2)OCCO3)cc1,-0.347%
